According to PubChem BioAssay AID602393 (Broad Institute, 2012):
The whole screen tested about 350,000 compounds, of which about 7,000 (2%) were called active. Shown is part of a subset that was picked to be rich in actives. Unmarked numbers belong to inactive results. Cut-off read from the data, not from the text of the source: active = activation above about 40%; inconclusive = no clear call, values can overlap the other calls; inactive = below that.

experiment: Bmi1 luciferase reporter increase in mESCs, primary screen, esBAF inhibitor project, mouse ES cells, Bmi1 luciferase knock-in, single point (AID 602393); conditions: 24 h, at 12.5 µM, stronger effect = higher value, 100% = twice the neutral-well signal;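 note: 0% = median of the plate's neutral control wells and 100% = double that signal; a rise in the Bmi1 reporter signal indicates esBAF inhibition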

Row | SMILES | reporter increase
1 | O=C(Cc1ccccc1)N1C[C@@H]2[C@H](c3ccccc31)[C@@H](CO)N2C(=O)Nc1ccc(F)cc1 | -2.51%
2 | Cc1nn2c(=O)cc(COC(=O)c3ccc(NC(=O)C(C)(C)C)cc3)nc2s1 | 2.43%
3 | COC(=O)c1ccc(CNC(=O)c2ccc(S(=O)(=O)N3CCCCCC3)cc2)cc1 | 1.32%
4 | O=C(COC(=O)c1cc(=O)[nH]c2ccccc12)NCc1cccc(Cl)c1 | -2.45%
5 | O=c1cc(CN2CCCCCCC2)c2c(ccc3ccccc32)o1 | 2.61%
6 | Cc1csc(NC(=O)c2ccc(C)s2)n1 | 50.8% (active)
7 | C[C@H]1CCCCO[C@H](CN(C)C(=O)Nc2ccccc2)[C@@H](C)CN([C@@H](C)CO)C(=O)c2cc(NC(=O)Nc3ccc4c(c3)OCO4)ccc2O1 | 27%
8 | CC(C)(C)OC(=O)N1CCC(C(=O)Nc2cccc(C(=O)NCCc3ccccc3)c2)CC1 | 24.1%
9 | CCCNC(=O)[C@@H]1[C@@H](CO)[C@@H]2Cn3c(ccc(/C=C/c4ccccc4)c3=O)[C@H]1N2CCC | -5.3%
10 | COc1cccc(NC(=O)N[C@@H]2C=C[C@H](CC(=O)NCc3ccccn3)O[C@H]2CO)c1 | -1.55%
11 | COc1ccc(/C=C2\CCc3ccccc3C2=O)c(OC)c1OC | 35.7% (active)
12 | CN(C(=O)COC(=O)c1cc(=O)[nH]c2ccccc12)C1CCCCC1 | 59.3% (active)
13 | O=C(Cc1ccccn1)N[C@H]1CC[C@H](CCNS(=O)(=O)c2cccc(F)c2)O[C@@H]1CO | 0.895%
14 | COC(=O)C[C@@H]1CC[C@@H]2[C@H](COc3ccc(NC(=O)c4ccccc4OC)cc3C(=O)N2C)O1 | -4.7%
15 | O=C(NCc1cccnc1)C(=O)Nc1nc(-c2ccccc2)cs1 | 38.2%
16 | Cc1ccccc1S(=O)(=O)NCC[C@@H]1CC[C@H](NC(=O)C2CCC2)[C@@H](CO)O1 | -0.558%
17 | COc1ccccc1-c1cnc2c(c1)C(=O)N([C@H](C)CO)C[C@H](C)[C@@H](CN(C)C(=O)CC1CC1)O2 | -6.49%
18 | CCOC(=O)C1(Cc2ccccc2C)CCCN(C(=O)CN2C(=O)CSC2=O)C1 (stereo unspecified) | 15.7%
19 | Nc1cc(N)nc(SCc2cccc(F)c2)n1 | 65% (active)
20 | Cn1c(SCC(=O)Nc2nccs2)nnc1-c1cccnc1 | -5.27%
21 | COc1ccccc1C(=O)NCCC(=O)NC1=NCCS1 | 4.18%

Row | SMILES | reporter increase
22 | CC(=O)c1cnc(SCC(=O)O)nc1C | -5.69%
23 | COc1ccc(C(=O)Nc2sc(C)c(C)c2CN2CCOCC2)cc1 | 98.6% (active)
24 | COc1ccc(-c2cc(C(=O)NCCCN3CCOCC3)no2)cc1 | -13.5%
25 | CCOC(=O)C1(Cc2ccccc2C)CCCN(C(=O)c2ccc(COC)o2)C1 (stereo unspecified) | 52.7% (active)
26 | c1ccc(CCc2ccccn2)cc1 | 16.6%
27 | CCN1[C@@H]2Cn3c(ccc(-c4cccnc4)c3=O)[C@H]1[C@@H](C(=O)NC1CCCCC1)[C@@H]2CO | -4.32%
28 | CN1c2ccc(-c3cccc(F)c3)cc2[C@H]2[C@H](CCN2C(=O)C2CCCC2)[C@@H]1CO | 2.05%
29 | CCC(CC)c1nnc(NC(=O)C2=COCCO2)s1 | 53.6% (active)
30 | C[C@@H]1CCCCO[C@H](CN(C)C(=O)NC2CCCCC2)[C@H](C)CN([C@H](C)CO)C(=O)c2cc(NC(=O)Nc3ccc(F)cc3)ccc2O1 | 4.59%
31 | C=CCc1c(C)nc2cc(-c3ccccc3)[nH]n2c1=O | 34.3%
32 | O=C(C[C@H]1CC[C@@H]2[C@H](COC[C@@H](O)CN2Cc2cc(F)cc(F)c2)O1)NC1CCC1 | 2.1%
33 | COc1ccc(S(=O)(=O)N(C)C[C@@H]2OCCCC[C@H](C)Oc3ccc(NC(=O)Nc4ccccc4)cc3C(=O)N([C@H](C)CO)C[C@H]2C)cc1 | 6.53%
34 | Cn1c(SCC(=O)N2CCCC2)nnc1-c1ccc2c(c1)OCO2 | 1.7%
35 | COc1ccc(/C=N/Nc2nc(-c3ccc(C)cc3)c(C#N)c(=O)[nH]2)cc1 | -5.86%
36 | O=C(CC1CC1)N1CC[C@@H]2[C@@H](CO)Nc3ccc(-c4ccccc4)cc3[C@@H]21 | -5.1%
37 | O=C(c1cccc([N+](=O)[O-])c1)N1CCN(C(=O)c2ccco2)CC1 | -1.81%
38 | CN(C)CC(=O)Nc1ccc2c(c1)[C@H]1C[C@@H](CC(=O)NCc3ccccn3)O[C@@H](CO)[C@H]1O2 | -2.09%
39 | COc1ccc(C(=O)OCC(=O)Nc2cc(C)on2)cc1F | 0.512%
40 | CCOC(=O)N1CCN(S(=O)(=O)c2ccc(OC)cc2)CC1 | -4.19%
41 | CO[C@@H](CN(C)S(=O)(=O)c1ccc(F)cc1)[C@H](C)CN(C(=O)Nc1ccccc1F)[C@@H](C)CO | 7.4%
42 | C=CCNC(=O)c1ccc2c3n(nc2c1)-c1ccc(C)cc1CO3 | 56.5% (active)

Row | SMILES | reporter increase
43 | CN1/C(=C\C(=O)c2cccnc2Cl)C(C)(C)c2ccccc21 | 48.4% (active)
44 | COc1ccc(CCNC(=O)c2cc(-c3ccc4c(c3)OCO4)on2)cc1OC | 0.657%
45 | C[C@H](NC(=O)c1ccccc1)C(=O)OCC(=O)c1c[nH]c2ccccc12 | 4.74%
46 | O=C(Nc1nnc(-c2ccc(Cl)cc2)o1)c1ccccc1Br | 17.7%
47 | CNC(=O)C[C@H]1CC[C@@H]2[C@@H](COc3ccc(NC(=O)c4ccc(F)c(F)c4)cc3C(=O)N2C)O1 | 0.615%
48 | COc1ccc(-c2cc(C(=O)N3CCN(c4ccc(F)cc4)CC3)no2)cc1 | 5.86%
49 | C/C=C/c1ccc2c(c1)O[C@@H](CN(C)S(C)(=O)=O)[C@@H](C)CN([C@H](C)CO)S2(=O)=O | -0.163%
50 | C/C=C/c1ccc([C@@H]2[C@H](CO)N(C(C)=O)[C@H]2CN(CC)C(=O)CN(C)C)cc1 | -4.39%
51 | Cc1nn(-c2ccccc2)c(CC(C)(C)C(=O)O)c1C(=O)O | -1.54%
52 | CC(=O)Nc1ccc2c(c1)C(=O)N(C)[C@H]1CC[C@@H](CC(=O)NCC3CC3)O[C@H]1CO2 | 9.13%
53 | O=C(CCNC(=O)c1ccccc1Cl)NCc1ccco1 | -4.58%
54 | Cc1ccc(C(=O)Nc2ccc3c(c2)OCO3)cc1S(=O)(=O)N1CCCCC1 | 57% (active)
55 | Cc1ccc(S(=O)(=O)NCC(=O)Nc2ccc3c(c2)OCCO3)cc1 | -6.84%
56 | COc1ccc(Nc2ncnc3sc(C)cc23)cc1 | 66.1% (active)
57 | C[C@H](NC(=O)C[C@@H]1C[C@@H]2c3cc(NC(=O)Nc4ccc(C(F)(F)F)cc4)ccc3O[C@@H]2[C@H](CO)O1)c1ccccc1 | -3.56%
58 | Cc1ccc(S(=O)(=O)Nc2ccc3c(c2)C(=O)N([C@H](C)CO)C[C@H](C)[C@@H](CN(C)S(=O)(=O)c2cn(C)cn2)OCCCC[C@H](C)O3)cc1 | -6.8%
59 | Clc1cccc(Cl)c1Cn1nnc(-c2cccs2)n1 | 69.1% (active)
60 | COc1ccc(-c2cc3ncccc3cn2)cc1 | 10.9%
61 | C[C@H]1CN([C@@H](C)CO)S(=O)(=O)c2ccc(-c3ccncc3)cc2O[C@@H]1CN(C)C(=O)CC1CC1 | -3.03%
62 | CC(C)CC#Cc1cnc2c(c1)C(=O)N([C@@H](C)CO)C[C@H](C)[C@@H](CN(C)Cc1ccccc1C(=O)O)O2 | -9.83%
63 | COC(=O)C1CCN(C(=O)c2cc(=O)[nH]c3ccccc23)CC1 | -0.707%

Row | SMILES | reporter increase
64 | COc1ccc(Nc2cc(Sc3ccc(OC)cc3)ncn2)cc1 | 13.3%
65 | CCn1nccc1C(=O)Nc1ccc(Cl)c(Cl)c1 | 61.9% (active)
66 | O=C(c1cc(-c2ccc(O)cc2)on1)N1CCOCC1 | -6.48%
67 | Cc1ccc(S(=O)(=O)N[C@H]2CC[C@H](CC(=O)NCc3ccccc3F)O[C@@H]2CO)cc1 | -2.95%
68 | COc1cccc(-c2cnc3c(NC(C)=O)cc(-c4cccc(NC(C)=O)c4)cn23)c1 | 6.31%
69 | Cc1cccc(NC(=S)NC(=O)c2ccc(Br)o2)c1 | 52.3% (active)
70 | NS(=O)(=O)c1ccc(Nc2nc(-c3ccccc3)cs2)cc1 | 47.4% (active)
71 | COC(=O)c1ccc(OC(=O)c2cnccn2)cc1 | 2.58%
72 | O=C(Nc1ccc2c(c1)CCC2)c1ccc(Br)s1 | 21.7%
73 | CCCNC(=O)N(C)C[C@H]1Oc2cc(-c3ccncc3)ccc2S(=O)(=O)N([C@H](C)CO)C[C@H]1C | 0.442%
74 | Cc1ccc(Cc2c(-c3ccccc3)nc3ccc(Cl)cn23)cc1 | 21%
75 | CCn1c(SCC(=O)c2ccc(Cl)s2)nnc1-c1cccs1 | 46% (active)
76 | CN(C)c1cc[n+](Cc2ccccc2)cc1 | 12.9%
77 | C[C@@H]1CN([C@@H](C)CO)S(=O)(=O)c2ccc(-c3cncnc3)cc2O[C@@H]1CN(C)C(=O)C1CC1 | -3.14%
78 | COc1ccc(Nc2oc(-c3ccccc3Cl)nc2C#N)cc1 | 11.5%
79 | N#C[C@H]1[C@@H](c2ccc(C3=CCCCC3)cc2)[C@@H](CO)N1C(=O)NC1CCCCC1 | 7.57%
80 | C[C@@H]1CN([C@H](C)CO)S(=O)(=O)c2ccc(C#C[C@@H](C)O)cc2O[C@H]1CN(C)CC1CC1 | 2.12%
81 | CO[C@@H](CN(C)S(=O)(=O)c1cccc(Cl)c1)[C@H](C)CN([C@H](C)CO)S(=O)(=O)c1cccc(Cl)c1 | 6.95%
